Assay results taken from PubChem BioAssay AID1159580 (chemical genetic matrix, 2015).
Where “and” joins values, the source holds several entries; their conditions need not be identical. Identical values can stand only once. Screen size: about 5,500 compounds; about 2,000 (36%) were called active. Another 18% or so got no clear call; they are omitted. No stated cut-off is given here; in the data, active means normalized growth mostly below about 0.91 (no sharp cut-off); inconclusive means no clear call, values can overlap the other calls; inactive means mostly above about 0.92. The list shows a part of the results.

Assay: chemical genetic growth profiling, strain panel (AID 1159580);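 further: tested at 20 µM; growth read once vehicle control cultures reached saturation at 30 °C; 1 = growth at the plate median or of vehicle wells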
Conditions: S. cerevisiae deletion strains, growth OD

Measured: normalized growth

Cc1cc(O)ccc1Cl
active: locus YAL021C, strain ccr4, stronger effect = lower value 1.11 [resistant] | locus YDR137W, strain rgp1, stronger effect = lower value 0.816 | locus YDR159W, strain sac3, stronger effect = lower value 0.784 | locus YDR195W, strain ref2 1.2 [resistant]
inactive: locus YAL026C, strain drs2, stronger effect = lower value 1.01 | locus YAL030W, strain snc1, stronger effect = lower value 1.02 | locus YBL061C, strain skt5, stronger effect = lower value 0.992 | locus YBR009C, strain hhf1, stronger effect = lower value 0.999 | locus YBR021W, strain FUR4, stronger effect = lower value 1.02 | locus YBR023C, strain chs3, stronger effect = lower value 1.01 | locus YBR171W, strain sec66, stronger effect = lower value 0.997 | locus YBR229C, strain ROT2, stronger effect = lower value 1 | locus YBR231C, strain swc5, stronger effect = lower value 0.993 | locus YBR279W, strain paf1, stronger effect = lower value 1.02 | locus YCL011C, strain gbp2, stronger effect = lower value 1.01 | locus YCL016C, strain dcc1, stronger effect = lower value 1.01 | locus YCL029C, strain bik1, stronger effect = lower value 0.983 | locus YCL069W, strain vba3, stronger effect = lower value 1.02 | locus YCR088W, strain abp1, stronger effect = lower value 1.01 | locus YDL005C, strain med2, stronger effect = lower value 1.02 | locus YDL035C, strain GPR1, stronger effect = lower value 0.955 | locus YDL040C, strain nat1, stronger effect = lower value 1 | locus YDL074C, strain BRE1, stronger effect = lower value 0.987 | locus YDL101C, strain DUN1, stronger effect = lower value 1.03 | locus YDL185W, strain tfp1, stronger effect = lower value 0.986 | locus YDL192W, strain arf1, stronger effect = lower value 1 | locus YDR001C, strain nth1, stronger effect = lower value 1.01 | locus YDR069C, strain doa4, stronger effect = lower value 1.03 | locus YDR101C, strain arx1, stronger effect = lower value 0.992 | locus YDR162C, strain NBP2, stronger effect = lower value 0.986 | locus YDR297W, strain sur2, stronger effect = lower value 1.03 | locus YDR318W, strain mcm21, stronger effect = lower value 0.993 | locus YDR334W, strain swr1, stronger effect = lower value 1.02 | locus YDR335W, strain msn5, stronger effect = lower value 1 | locus YDR388W, stronger effect = lower value 1 | locus YDR392W, strain spt3, stronger effect = lower value 0.944 | locus YDR502C, strain sam2, stronger effect = lower value 0.974 | locus YEL003W, strain gim4, stronger effect = lower value 1.01 | locus YEL037C, strain rad23, stronger effect = lower value 1.01 | locus YEL061C, strain CIN8 (second series), stronger effect = lower value 1.01 | locus YEL061C, strain CIN8, stronger effect = lower value 0.999 | locus YER015W, strain faa2, stronger effect = lower value 0.993 | locus YER016W, strain bim1, stronger effect = lower value 0.994 | locus YER110C, stronger effect = lower value 1.01 | locus YER111C, strain swi4, stronger effect = lower value 1.01 | locus YER155C, strain BEM2 (second series), stronger effect = lower value 0.991 | locus YER155C, strain BEM2, stronger effect = lower value 1 | locus YER167W, strain BCK2, stronger effect = lower value 0.997 | locus YFR010W, strain ubp6, stronger effect = lower value 1 | locus YGL078C, strain dbp3, stronger effect = lower value 0.981 | locus YGL086W, strain mad1, stronger effect = lower value 0.968 | locus YGL167C, strain pmr1, stronger effect = lower value 1.02 | locus YGL173C, strain kem1, stronger effect = lower value 0.948 | locus YGL227W, strain vid30, stronger effect = lower value 1 | locus YGL240W, strain doc1, stronger effect = lower value 0.999 | locus YGL248W, strain PDE1, stronger effect = lower value 1.02 | locus YGL253W, strain hxk2, stronger effect = lower value 1.01 | locus YGR135W, strain pre9, stronger effect = lower value 1.02 | locus YGR252W, strain gcn5, stronger effect = lower value 0.936 | locus YHR013C, strain ard1, stronger effect = lower value 1.13 | locus YHR027C, strain rpn1, stronger effect = lower value 0.991 | locus YHR030C, strain SLT2, stronger effect = lower value 0.999 and 0.932 | locus YHR079C, strain IRE1 (second series), stronger effect = lower value 1.01 | locus YHR079C, strain IRE1, stronger effect = lower value 0.954 | locus YHR094C, strain hxt1, stronger effect = lower value 1.01 | locus YHR129C, strain ARP1, stronger effect = lower value 1.01 | locus YHR142W, strain chs7, stronger effect = lower value 0.981 | locus YHR200W, strain rpn10, stronger effect = lower value 1 | locus YIL066C, strain RNR3, stronger effect = lower value 1 | locus YIL073C, strain SPO22, stronger effect = lower value 1.04 | locus YIL125W, strain kgd1, stronger effect = lower value 1.01 | locus YIR030C, strain dcg1, stronger effect = lower value 1 | locus YJL092W, strain hpr5, stronger effect = lower value 0.989 | locus YJL095W, strain BCK1 (second series), stronger effect = lower value 1.01 | locus YJL095W, strain BCK1, stronger effect = lower value 1.02 and 0.938 | locus YJL115W, strain asf1, stronger effect = lower value 1.02 | locus YJL129C, strain trk1, stronger effect = lower value 1 | locus YJL134W, strain LCB3, stronger effect = lower value 1.01 | locus YJL154C, strain vps35, stronger effect = lower value 1.01 | locus YJL164C, strain tpk1, stronger effect = lower value 1.02 | locus YJL166W, strain qcr8, stronger effect = lower value 1 | locus YJL168C, strain set2, stronger effect = lower value 1.01 | locus YJL187C, strain SWE1 (second series), stronger effect = lower value 1.02 | locus YJR043C, strain POL32, stronger effect = lower value 0.991 | locus YJR066W, strain TOR1, stronger effect = lower value 0.942
